For some assays here: Results with a measured potency or affinity are listed apart. Activity calls are given as the source filed them. Unless noted, how the calls were made is not given here.
Key:
[1] = antimalarial activity against Dd2 strain (AID 2302;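 active means growth inhibition above 50% at the single 2 µM test dose, taken to imply half-maximal potency below 2 µM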;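 further: 0% = DMSO untreated growth and 100% = chloroquine plus artemisinin killed control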); details: P. falciparum Dd2 in RBCs, LDH growth readout, 72 h; at 2 µM; active compounds read high
[2] = human hepatoma cell viability loss – ATP luminescence, cytotoxicity control for P. falciparum antimalarial project, primary screen (AID 2303;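 active means inhibition above 50%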;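 further: 0% = DMSO wells and 100% = digitonin-killed cells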); details: HepG2 viability, 24-48 h, at 10 µM, active compounds read high
[3] = molecular target: L-lactate dehydrogenase (Plasmodium falciparum (isolate CDC / Honduras)) (UniProt Q27743); assay: PfLDH activity inhibition – cell lysate, 3D7 strain, counter-screen for P. falciparum growth inhibition project (AID 2304);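 further: 0% = vehicle and 100% = reference inhibitor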; details: P. falciparum 3D7 crude extract, LDH APAD/NBT absorbance; at 2 µM; active compounds read high
Sequence of L-lactate dehydrogenase (Plasmodium falciparum (isolate CDC / Honduras)) (Q27743 whole entry, looked up): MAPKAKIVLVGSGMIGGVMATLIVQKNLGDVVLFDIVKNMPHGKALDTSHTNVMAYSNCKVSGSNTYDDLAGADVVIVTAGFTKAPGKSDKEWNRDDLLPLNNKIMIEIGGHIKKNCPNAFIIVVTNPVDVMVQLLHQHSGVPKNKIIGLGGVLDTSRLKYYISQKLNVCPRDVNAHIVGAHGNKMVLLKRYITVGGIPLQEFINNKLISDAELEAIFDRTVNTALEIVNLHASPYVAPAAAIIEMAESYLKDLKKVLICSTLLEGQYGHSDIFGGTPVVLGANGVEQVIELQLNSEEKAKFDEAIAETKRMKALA

[4] = inhibition of 3D7 malaria parasite growth – strain 3D7 (AID 2306);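 further: 0% = DMSO wells and 100% = chloroquine plus artemisinin control wells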; details: P. falciparum 3D7 erythrocytic growth, LDH absorbance, 72 h; at 2 µM; active compounds read high
[5] = molecular target: Calcium-dependent protein kinase 1 (Plasmodium falciparum (isolate 3D7)) (UniProt P62344); assay: PfCDPK1 kinase inhibitors, biochemical, TCAMS library (AID 1159585; cut-off not given, nearly all actives have IC50 up to about 0.98 µM;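 further: inhibitors leave more ATP so luminescence rises with inhibition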); details: recombinant PfCDPK1, Kinase-Glo ATP depletion luminescence
Sequence of Calcium-dependent protein kinase 1 (Plasmodium falciparum (isolate 3D7)) (P62344 whole entry, looked up): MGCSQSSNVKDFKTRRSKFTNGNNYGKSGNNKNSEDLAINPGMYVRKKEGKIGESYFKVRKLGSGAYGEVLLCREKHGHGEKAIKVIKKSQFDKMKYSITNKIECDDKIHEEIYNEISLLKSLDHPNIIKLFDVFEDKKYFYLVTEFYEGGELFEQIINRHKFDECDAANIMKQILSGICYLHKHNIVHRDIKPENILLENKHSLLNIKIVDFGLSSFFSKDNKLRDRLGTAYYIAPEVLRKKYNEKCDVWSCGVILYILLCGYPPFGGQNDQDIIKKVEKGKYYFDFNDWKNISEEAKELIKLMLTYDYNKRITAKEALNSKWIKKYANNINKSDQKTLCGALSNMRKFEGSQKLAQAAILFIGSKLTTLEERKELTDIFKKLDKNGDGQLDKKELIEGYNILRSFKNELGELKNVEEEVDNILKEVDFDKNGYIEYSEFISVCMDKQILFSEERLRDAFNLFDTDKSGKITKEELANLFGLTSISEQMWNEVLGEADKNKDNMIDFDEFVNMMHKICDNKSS

[6] = molecular target: Plasmodium falciparum protein kinase 6 (PK6, PF3D7_1337100) (UniProt Q8IDW1); assay: PfPK6 kinase inhibitors, biochemical, TCAMS library (AID 1159586); details: recombinant PfPK6, Kinase-Glo ATP depletion luminescence
Sequence of Plasmodium falciparum protein kinase 6 (PK6, PF3D7_1337100) (Q8IDW1 1-305): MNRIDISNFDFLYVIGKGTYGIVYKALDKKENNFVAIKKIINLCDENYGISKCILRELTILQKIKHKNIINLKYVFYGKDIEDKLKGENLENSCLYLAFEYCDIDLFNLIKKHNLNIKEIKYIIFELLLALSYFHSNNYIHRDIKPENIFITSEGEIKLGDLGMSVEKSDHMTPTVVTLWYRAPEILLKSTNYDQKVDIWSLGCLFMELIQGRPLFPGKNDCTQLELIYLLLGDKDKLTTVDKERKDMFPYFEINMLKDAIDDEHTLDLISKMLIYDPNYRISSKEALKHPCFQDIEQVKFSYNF

[7] = molecular target: Protein kinase 7 (PK7), Plasmodium falciparum 3D7 (PF3D7_0213400) (UniProt Q7YTF7); assay: inhibition of Plasmodium PK7 catalytic activity – biochemical, TCAMS antimalarial set, Kinase-Glo luminescence (AID 1159587); details: recombinant PfPK7, Kinase-Glo ATP depletion luminescence
Sequence of Protein kinase 7 (PK7), Plasmodium falciparum 3D7 (PF3D7_0213400) (Q7YTF7 1-343): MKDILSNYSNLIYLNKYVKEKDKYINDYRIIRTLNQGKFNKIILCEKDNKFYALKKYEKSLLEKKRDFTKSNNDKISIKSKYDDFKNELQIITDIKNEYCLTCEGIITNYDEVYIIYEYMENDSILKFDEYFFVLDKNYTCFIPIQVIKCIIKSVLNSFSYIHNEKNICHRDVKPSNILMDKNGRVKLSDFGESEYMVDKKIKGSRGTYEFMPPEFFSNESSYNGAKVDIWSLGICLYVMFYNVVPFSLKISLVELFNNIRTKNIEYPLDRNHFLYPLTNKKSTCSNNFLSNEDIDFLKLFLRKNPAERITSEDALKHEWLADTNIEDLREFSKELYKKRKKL

[8] = molecular target: Calcium-dependent protein kinase 4 (Plasmodium falciparum (isolate 3D7)) (UniProt Q8IBS5); assay: PfCDPK4 kinase inhibitors, biochemical, TCAMS library (AID 1159588; cut-off not given, nearly all actives have IC50 up to about 0.91 µM); details: recombinant PfCDPK4, Kinase-Glo ATP depletion luminescence
Sequence of Calcium-dependent protein kinase 4 (Plasmodium falciparum (isolate 3D7)) (Q8IBS5 whole entry, looked up): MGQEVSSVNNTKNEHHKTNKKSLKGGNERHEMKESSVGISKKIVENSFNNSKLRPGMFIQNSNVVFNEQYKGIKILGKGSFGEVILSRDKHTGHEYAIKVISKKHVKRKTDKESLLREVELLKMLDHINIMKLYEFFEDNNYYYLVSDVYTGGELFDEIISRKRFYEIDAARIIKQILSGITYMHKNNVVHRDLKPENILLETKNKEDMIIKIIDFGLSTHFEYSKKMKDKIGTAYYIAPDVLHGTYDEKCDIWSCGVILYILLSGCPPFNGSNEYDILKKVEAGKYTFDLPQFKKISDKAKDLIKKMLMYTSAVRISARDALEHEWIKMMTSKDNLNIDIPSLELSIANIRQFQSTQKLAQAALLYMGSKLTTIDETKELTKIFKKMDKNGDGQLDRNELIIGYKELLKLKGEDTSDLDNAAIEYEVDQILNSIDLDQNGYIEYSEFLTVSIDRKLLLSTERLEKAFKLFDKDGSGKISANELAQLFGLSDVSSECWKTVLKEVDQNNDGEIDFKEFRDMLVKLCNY

CCCc1ccc(C2CCN(CCCCNC(=O)c3ccc(NC(=O)c4ccc(Cl)cc4)cc3)CC2)cc1
inactive: inhibition [2] 39% | inhibition [3] 1% | outcome [5] | outcome [6] | outcome [7] | outcome [8]
active: growth inhibition [1] 100% | growth inhibition [4] 100%

O=C(Nc1cccc(-c2cc(-c3c(Cl)cccc3Cl)no2)c1)c1cncc(-c2cccs2)c1
inactive: growth inhibition [1] 39% | inhibition [2] -1% | inhibition [3] -2% | outcome [5] | outcome [6] | outcome [7] | outcome [8]
active: growth inhibition [4] 91%

c1cc(OCCN2CCCC2)ccc1CNC1CCN(CC2CCCCC2)CC1
inactive: inhibition [2] 15% | inhibition [3] 5% | outcome [5] | outcome [6] | outcome [7] | outcome [8]
active: growth inhibition [1] 54% | growth inhibition [4] 101%

O=C(Nc1cccc(CN2CCCN(CC3CCCCC3)CC2)c1)c1ccc(Cl)c(Cl)c1
active: growth inhibition [4] 91%
inactive: growth inhibition [1] 15% | inhibition [2] 39% | inhibition [3] 7% | outcome [5] | outcome [6] | outcome [7] | outcome [8]

Nc1ccc2[nH]cc(C3CCN(CC4CCN(C(=O)/C=C/c5ccc(Cl)c(Cl)c5)CC4)CC3)c2n1
inactive: inhibition [3] -2% | outcome [5] | outcome [6] | outcome [7] | outcome [8]
active: growth inhibition [1] 97% | inhibition [2] 53% | growth inhibition [4] 99%

O=C(Nc1ccc(C(F)(F)F)cc1)N[C@H]1CCN(CCCCCNC(=O)[C@@H]2C[C@H]2c2ccc(Cl)c(Cl)c2)C1
active: growth inhibition [4] 96%
inactive: growth inhibition [1] -1% | inhibition [2] 41% | inhibition [3] -2% | outcome [5] | outcome [6] | outcome [7] | outcome [8]

O=C(Nc1ccc(C(F)(F)F)cc1)c1ccc(S(=O)(=O)NC2CCN(Cc3ccccc3)C2)cc1 (stereo not given)
inactive: growth inhibition [1] 5% | inhibition [2] 42% | inhibition [3] 5% | outcome [5] | outcome [6] | outcome [7] | outcome [8]
active: growth inhibition [4] 101%

O=C(N[C@@H](Cc1ccccc1)C(=O)NC1CCCCC1)c1ccc(O)c(-c2cccc(C(F)(F)F)c2)c1
active: growth inhibition [4] 96%
inactive: growth inhibition [1] 36% | inhibition [2] 11% | inhibition [3] -2% | outcome [5] | outcome [6] | outcome [7] | outcome [8]

COc1ccc(Cn2c(Nc3cccc(C(F)(F)F)c3)nc3cc(C(=O)NCCCN(C)C)ccc32)cc1Cl
active: growth inhibition [4] 90%
inactive: growth inhibition [1] 3% | inhibition [2] 15% | inhibition [3] -7% | outcome [5] | outcome [6] | outcome [7] | outcome [8]

OCc1ccc(-c2cncc(Nc3cccc(Cl)c3)c2)cc1
active: growth inhibition [1] 100% | growth inhibition [4] 95%
inactive: inhibition [2] 4% | inhibition [3] -3% | outcome [5] | outcome [6] | outcome [7] | outcome [8]

O=C(NCC1Cc2cc(Oc3ccccc3)ccc2O1)c1ccc([N+](=O)[O-])o1 (stereo not given)
inactive: inhibition [3] -3% | outcome [5] | outcome [6] | outcome [7] | outcome [8]
active: growth inhibition [1] 81% | inhibition [2] 83% | growth inhibition [4] 88%

COc1ccc(CNC2CCN(C)CC2)cc1-c1ccc(OC)c(S(=O)(=O)NCc2ccccc2)c1
active: growth inhibition [1] 95% | growth inhibition [4] 99%
inactive: inhibition [2] 10% | inhibition [3] 5% | outcome [5] | outcome [6] | outcome [7] | outcome [8]

Cc1cc(=O)[nH]c2cc(Nc3ccnc(Nc4cccc(C(N)=O)c4)n3)ccc12
active: growth inhibition [1] 98% | growth inhibition [4] 99%
inactive: inhibition [2] 27% | inhibition [3] -4% | outcome [5] | outcome [6] | outcome [7] | outcome [8]

Cc1cc(N2CCOCC2)nc2ccc(NC(=O)c3ccc(Cl)c([N+](=O)[O-])c3)cc12
active: growth inhibition [4] 98%
inactive: growth inhibition [1] 15% | inhibition [2] 12% | inhibition [3] 3% | outcome [5] | outcome [6] | outcome [7] | outcome [8]

COc1cc(-c2ccc(-c3cnc(N)nc3OC)[nH]2)cc(OC)c1OC
active: growth inhibition [1] 54% | growth inhibition [4] 101%
inactive: inhibition [2] -3% | inhibition [3] -2% | outcome [5] | outcome [6] | outcome [7] | outcome [8]

O=C(NCc1cccs1)[C@H](Cc1ccccc1)Nc1ccnc(NCCc2ccccc2)n1
active: growth inhibition [1] 59% | growth inhibition [4] 85%
inactive: inhibition [2] -1% | inhibition [3] -2% | outcome [5] | outcome [6] | outcome [7] | outcome [8]

Oc1ccc(Nc2ccnc3cc(Cl)ccc23)cc1
active: growth inhibition [1] 97% | growth inhibition [4] 100%
inactive: inhibition [2] 0% | inhibition [3] 0% | outcome [5] | outcome [6] | outcome [7] | outcome [8]

Cc1cc2c(cc1C(F)(F)F)N(C(=O)Nc1cc(C(=O)NCCN(C)C)cc(C(F)(F)F)c1)CC2
inactive: inhibition [2] 19% | inhibition [3] -7% | outcome [5] | outcome [6] | outcome [7] | outcome [8]
active: growth inhibition [1] 50% | growth inhibition [4] 100%

CN1CCC(c2cc3c(cc2Br)CCN3C(=O)Nc2ccc(-c3ccncc3)c(Cl)c2)CC1
inactive: growth inhibition [1] -1% | inhibition [2] 26% | inhibition [3] -1% | outcome [5] | outcome [6] | outcome [7] | outcome [8]
active: growth inhibition [4] 91%

NC(N)=NC(=O)Nc1cc(Cl)c(Cl)c(Cl)c1
active: growth inhibition [1] 100% | growth inhibition [4] 101%
inactive: inhibition [2] -2% | inhibition [3] 6% | outcome [5] | outcome [6] | outcome [7] | outcome [8]

Cc1ccc(-c2nc(Nc3ccncc3)c3ccccc3n2)s1
active: growth inhibition [4] 95%
inactive: growth inhibition [1] 34% | inhibition [2] 6% | inhibition [3] 1% | outcome [5] | outcome [6] | outcome [7] | outcome [8]

Cc1ncccc1C(=O)Nc1cccc(-c2cccc(-c3nc4ccc(C(F)(F)F)cc4[nH]3)c2)c1
active: growth inhibition [4] 96%
inactive: growth inhibition [1] 30% | inhibition [2] 34% | inhibition [3] 1% | outcome [5] | outcome [6] | outcome [7] | outcome [8]

O=C(NCc1cccc(F)c1)c1ccc(O)c(-c2cc(Cl)cc(Cl)c2)c1
active: growth inhibition [1] 99% | growth inhibition [4] 99%
inactive: inhibition [2] 0% | inhibition [3] 1% | outcome [5] | outcome [6] | outcome [7] | outcome [8]

CC(CN1CCN(C)CC1)C(=O)Nc1cccc(-c2ccc(-c3nc4ccc(C(F)(F)F)cc4[nH]3)cc2)c1 (stereo not given)
inactive: inhibition [2] 11% | inhibition [3] -2% | outcome [5] | outcome [6] | outcome [7] | outcome [8]
active: growth inhibition [1] 98% | growth inhibition [4] 101%

OCCN1CCN(Cc2ccc(-c3ccc(-c4nc5ccc(C(F)(F)F)cc5[nH]4)s3)cc2)CC1
active: growth inhibition [1] 99% | inhibition [2] 65% | growth inhibition [4] 101%
inactive: inhibition [3] -7% | outcome [5] | outcome [6] | outcome [7] | outcome [8]

O=C(N[C@H]1CCN(Cc2ccc(OCCN3CCNCC3)c(Br)c2)C1)c1ccc(Cl)c(Cl)c1
active: inhibition [2] 69% | growth inhibition [4] 101%
inactive: growth inhibition [1] 36% | inhibition [3] 5% | outcome [5] | outcome [6] | outcome [7] | outcome [8]

NS(=O)(=O)NCCCN1CCN(c2ccccc2)CC1
active: growth inhibition [1] 73% | growth inhibition [4] 90%
inactive: inhibition [2] 2% | inhibition [3] -2% | outcome [5] | outcome [6] | outcome [7] | outcome [8]

CC1(C)CCCN(C(=O)c2cccc(-n3nc(-c4ccc(Cl)cc4)cc3N)c2)C1
active: growth inhibition [1] 98% | growth inhibition [4] 101%
inactive: inhibition [2] 13% | inhibition [3] -2% | outcome [5] | outcome [6] | outcome [7] | outcome [8]

CCN(CCN(C)C)Cc1ccc(-c2ccc(NS(=O)(=O)c3cccc4cccnc34)cc2)cc1
inactive: inhibition [2] 16% | inhibition [3] 1% | outcome [5] | outcome [6] | outcome [7] | outcome [8]
active: growth inhibition [1] 57% | growth inhibition [4] 91%

CCCCCCC1(C)N=C(N)N=C(N)C1c1ccc(Cl)c(Cl)c1 (stereo not given)
active: growth inhibition [4] 94%
inactive: growth inhibition [1] 43% | inhibition [2] 18% | inhibition [3] -9% | outcome [5] | outcome [6] | outcome [7] | outcome [8]

CC(=O)Nc1ccccc1OCc1cc2cc(C(=O)N3CCC(N4C(=O)OCc5ccccc54)CC3)ccc2o1
inactive: inhibition [2] 34% | inhibition [3] -2% | outcome [5] | outcome [6] | outcome [7] | outcome [8]
active: growth inhibition [1] 98% | growth inhibition [4] 99%

O=C(N[C@H]1CCN(Cc2ccc(OCCCN3CCCCC3)cc2)C1)c1ccc(Oc2ccccc2)cc1
inactive: growth inhibition [1] 11% | inhibition [3] 6% | outcome [5] | outcome [6] | outcome [7] | outcome [8]
active: inhibition [2] 56% | growth inhibition [4] 96%

O=C(Nc1cccc(CN2CCCN(Cc3cccc(Cl)c3)CC2)c1)c1ccc(Cl)c(Cl)c1
inactive: growth inhibition [1] 17% | inhibition [2] 18% | inhibition [3] -1% | outcome [5] | outcome [6] | outcome [7] | outcome [8]
active: growth inhibition [4] 89%

CCNc1cc(C)nc(Nc2ccc(NC(=O)c3ccccc3Cl)cc2)n1
active: growth inhibition [1] 52% | growth inhibition [4] 100%
inactive: inhibition [2] 48% | inhibition [3] -2% | outcome [5] | outcome [6] | outcome [7] | outcome [8]

Cc1cccc2[nH]c(-c3ccc(-c4ccc(CN5CCOCC5)cc4)cc3)nc12
inactive: inhibition [2] 29% | inhibition [3] 0% | outcome [5] | outcome [6] | outcome [7] | outcome [8]
active: growth inhibition [1] 86% | growth inhibition [4] 92%

COc1ccccc1-c1cc(C(=O)N2CCN(S(=O)(=O)c3ccc(C)cc3)CC2)[nH]n1
active: growth inhibition [1] 88% | growth inhibition [4] 88%
inactive: inhibition [2] -12% | inhibition [3] -4% | outcome [5] | outcome [6] | outcome [7] | outcome [8]

O=C(Nc1cccc(CN2CCCN(Cc3ccsc3)CC2)c1)c1ccc(-c2ccccc2)cc1
inactive: growth inhibition [1] 11% | inhibition [2] 30% | inhibition [3] -4% | outcome [5] | outcome [6] | outcome [7] | outcome [8]
active: growth inhibition [4] 90%

O=C(Nc1cccc(C(F)(F)F)c1)c1cccc(S(=O)(=O)NCC2CCN(CC3CCCCC3)CC2)c1
inactive: growth inhibition [1] 5% | inhibition [2] 27% | inhibition [3] 0% | outcome [5] | outcome [6] | outcome [7] | outcome [8]
active: growth inhibition [4] 97%

CN(C)S(=O)(=O)c1ccc(N2C(=O)[C@@H]3[C@H](C2=O)[C@@]2(c4ccccc4)C(=O)[C@]3(c3ccccc3)C(c3ccccc3)=C2c2ccccc2)cc1
active: growth inhibition [1] 63% | growth inhibition [4] 92%
inactive: inhibition [2] -10% | inhibition [3] 3% | outcome [5] | outcome [6] | outcome [7] | outcome [8]

Cc1cc(=O)c2cc(Oc3cccc(OC(F)(F)F)c3)ccc2[nH]1
active: growth inhibition [1] 80% | growth inhibition [4] 90%
inactive: inhibition [2] 9% | inhibition [3] 2% | outcome [5] | outcome [6] | outcome [7] | outcome [8]
